# In the supplement of paper PMC12819154, “High-throughput peptide-centric local stability assay extends protein–ligand identification to membrane proteins, tissues and bacteria” (Nature Structural & Molecular Biology, 2025):
# Compound: CN[C@@H]1C[C@H]2O[C@@](C)([C@@H]1OC)n1c3ccccc3c3c4c(c5c6ccccc6n2c5c31)C(=O)NC4 [staurosporine]
# Assay: log2 fold change of tryptic peptide abundance, ligand vs vehicle (limited proteolysis) (log2 ratio); higher = more trypsin-susceptible (destabilized)
# Conditions: ligand concentration: 20 uM; sample: mouse liver crude lysate; replicate design: treated separately
# Chain of UniProt Q8K0D0 (Q8K0D0 whole entry): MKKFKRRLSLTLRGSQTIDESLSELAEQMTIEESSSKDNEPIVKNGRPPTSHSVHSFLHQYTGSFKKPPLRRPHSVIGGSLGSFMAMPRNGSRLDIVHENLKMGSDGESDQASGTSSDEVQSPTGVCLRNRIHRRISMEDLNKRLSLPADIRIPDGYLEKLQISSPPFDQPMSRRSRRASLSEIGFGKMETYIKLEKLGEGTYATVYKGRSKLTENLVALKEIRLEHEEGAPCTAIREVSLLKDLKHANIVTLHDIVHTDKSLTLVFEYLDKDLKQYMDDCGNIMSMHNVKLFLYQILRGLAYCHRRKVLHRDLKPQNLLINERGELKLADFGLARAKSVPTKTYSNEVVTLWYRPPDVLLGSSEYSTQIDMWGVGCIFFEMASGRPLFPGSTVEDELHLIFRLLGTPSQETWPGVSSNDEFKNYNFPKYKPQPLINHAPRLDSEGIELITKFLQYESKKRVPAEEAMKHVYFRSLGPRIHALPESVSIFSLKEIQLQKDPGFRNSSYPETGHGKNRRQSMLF
# Chain of UniProt Q9D710 (Q9D710 whole entry): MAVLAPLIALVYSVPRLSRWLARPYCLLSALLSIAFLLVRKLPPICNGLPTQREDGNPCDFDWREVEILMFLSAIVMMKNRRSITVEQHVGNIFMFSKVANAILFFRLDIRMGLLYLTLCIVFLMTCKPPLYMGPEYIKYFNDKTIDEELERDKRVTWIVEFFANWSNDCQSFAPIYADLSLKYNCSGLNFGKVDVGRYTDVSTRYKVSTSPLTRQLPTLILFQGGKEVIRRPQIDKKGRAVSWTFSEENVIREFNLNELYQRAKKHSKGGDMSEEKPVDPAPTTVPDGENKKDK
# Chain of UniProt Q9WTU6 (Q9WTU6 whole entry): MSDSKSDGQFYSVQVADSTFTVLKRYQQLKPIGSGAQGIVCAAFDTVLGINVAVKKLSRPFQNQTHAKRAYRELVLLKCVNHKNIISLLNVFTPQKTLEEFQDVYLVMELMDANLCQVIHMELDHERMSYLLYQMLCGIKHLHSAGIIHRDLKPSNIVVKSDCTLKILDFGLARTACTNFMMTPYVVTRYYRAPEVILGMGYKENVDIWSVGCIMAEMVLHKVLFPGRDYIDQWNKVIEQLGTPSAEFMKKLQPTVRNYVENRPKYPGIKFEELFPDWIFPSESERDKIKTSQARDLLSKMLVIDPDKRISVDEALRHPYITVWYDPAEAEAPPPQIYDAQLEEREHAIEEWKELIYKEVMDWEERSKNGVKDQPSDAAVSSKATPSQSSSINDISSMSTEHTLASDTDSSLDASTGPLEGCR
# Chain of UniProt P33622 (P33622 whole entry): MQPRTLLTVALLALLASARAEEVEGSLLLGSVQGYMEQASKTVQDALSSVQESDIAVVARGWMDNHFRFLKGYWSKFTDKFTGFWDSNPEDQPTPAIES
# Chain of UniProt P12710 (P12710 whole entry): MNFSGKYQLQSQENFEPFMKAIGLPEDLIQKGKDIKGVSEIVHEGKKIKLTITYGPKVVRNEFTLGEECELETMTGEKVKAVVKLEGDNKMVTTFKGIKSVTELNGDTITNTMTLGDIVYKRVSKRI
# Chain of UniProt Q9R0T8 (Q9R0T8 whole entry): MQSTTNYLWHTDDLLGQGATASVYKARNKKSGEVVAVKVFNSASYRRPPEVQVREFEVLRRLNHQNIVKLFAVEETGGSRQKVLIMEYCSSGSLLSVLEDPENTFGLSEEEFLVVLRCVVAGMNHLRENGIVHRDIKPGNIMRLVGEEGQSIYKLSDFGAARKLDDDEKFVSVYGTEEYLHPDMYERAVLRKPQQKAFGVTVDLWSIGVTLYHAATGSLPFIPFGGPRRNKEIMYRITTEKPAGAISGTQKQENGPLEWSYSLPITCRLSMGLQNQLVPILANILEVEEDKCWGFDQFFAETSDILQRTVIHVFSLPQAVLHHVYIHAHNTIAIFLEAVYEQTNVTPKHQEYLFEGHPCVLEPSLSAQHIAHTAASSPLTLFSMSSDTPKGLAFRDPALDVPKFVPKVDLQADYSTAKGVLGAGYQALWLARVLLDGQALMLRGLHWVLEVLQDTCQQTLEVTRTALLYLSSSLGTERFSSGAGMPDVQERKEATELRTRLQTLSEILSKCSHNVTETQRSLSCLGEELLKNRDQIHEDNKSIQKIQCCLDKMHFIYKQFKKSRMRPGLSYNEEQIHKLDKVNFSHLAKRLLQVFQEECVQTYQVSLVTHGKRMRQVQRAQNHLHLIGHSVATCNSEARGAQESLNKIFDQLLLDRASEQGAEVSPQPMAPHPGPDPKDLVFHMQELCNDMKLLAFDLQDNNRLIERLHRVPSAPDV
# Chain of UniProt Q9QZD8 (Q9QZD8 whole entry): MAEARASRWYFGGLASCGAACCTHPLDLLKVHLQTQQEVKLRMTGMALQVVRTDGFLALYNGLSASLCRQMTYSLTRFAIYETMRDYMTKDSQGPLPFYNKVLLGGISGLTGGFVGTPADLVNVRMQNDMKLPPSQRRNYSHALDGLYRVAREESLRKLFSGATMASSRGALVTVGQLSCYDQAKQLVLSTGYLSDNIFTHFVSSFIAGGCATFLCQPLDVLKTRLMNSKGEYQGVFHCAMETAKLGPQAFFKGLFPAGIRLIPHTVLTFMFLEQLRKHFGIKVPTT
# Chain of UniProt P48962 (P48962 whole entry): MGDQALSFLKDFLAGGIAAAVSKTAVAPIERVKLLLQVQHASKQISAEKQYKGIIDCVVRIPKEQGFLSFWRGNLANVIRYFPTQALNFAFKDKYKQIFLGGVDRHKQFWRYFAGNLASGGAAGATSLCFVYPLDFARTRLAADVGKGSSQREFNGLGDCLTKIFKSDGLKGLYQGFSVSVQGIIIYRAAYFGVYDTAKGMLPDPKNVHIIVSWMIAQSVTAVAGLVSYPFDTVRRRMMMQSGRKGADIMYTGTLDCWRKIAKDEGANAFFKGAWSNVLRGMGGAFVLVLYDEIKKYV
# Chain of UniProt P24788 (P24788 whole entry): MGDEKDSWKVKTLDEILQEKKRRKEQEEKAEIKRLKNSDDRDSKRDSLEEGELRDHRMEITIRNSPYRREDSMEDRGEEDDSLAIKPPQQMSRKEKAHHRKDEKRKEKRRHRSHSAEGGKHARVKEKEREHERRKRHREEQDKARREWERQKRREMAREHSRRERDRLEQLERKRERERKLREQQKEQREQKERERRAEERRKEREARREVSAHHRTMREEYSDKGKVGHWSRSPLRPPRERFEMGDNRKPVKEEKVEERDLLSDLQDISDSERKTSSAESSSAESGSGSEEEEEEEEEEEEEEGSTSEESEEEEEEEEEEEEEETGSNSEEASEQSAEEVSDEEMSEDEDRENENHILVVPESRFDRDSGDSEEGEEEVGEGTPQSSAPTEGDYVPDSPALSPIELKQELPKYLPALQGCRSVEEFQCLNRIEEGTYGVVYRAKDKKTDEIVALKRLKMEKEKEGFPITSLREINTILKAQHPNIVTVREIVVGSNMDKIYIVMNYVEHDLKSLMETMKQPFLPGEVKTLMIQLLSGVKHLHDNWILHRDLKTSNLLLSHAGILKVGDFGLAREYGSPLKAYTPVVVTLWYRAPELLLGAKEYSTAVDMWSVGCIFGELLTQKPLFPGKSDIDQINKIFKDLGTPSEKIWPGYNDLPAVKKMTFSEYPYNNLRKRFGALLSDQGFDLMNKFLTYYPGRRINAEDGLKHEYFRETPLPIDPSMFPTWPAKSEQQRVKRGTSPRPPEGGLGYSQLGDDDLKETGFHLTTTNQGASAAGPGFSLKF
# Chain of UniProt Q921S7 (Q921S7 whole entry): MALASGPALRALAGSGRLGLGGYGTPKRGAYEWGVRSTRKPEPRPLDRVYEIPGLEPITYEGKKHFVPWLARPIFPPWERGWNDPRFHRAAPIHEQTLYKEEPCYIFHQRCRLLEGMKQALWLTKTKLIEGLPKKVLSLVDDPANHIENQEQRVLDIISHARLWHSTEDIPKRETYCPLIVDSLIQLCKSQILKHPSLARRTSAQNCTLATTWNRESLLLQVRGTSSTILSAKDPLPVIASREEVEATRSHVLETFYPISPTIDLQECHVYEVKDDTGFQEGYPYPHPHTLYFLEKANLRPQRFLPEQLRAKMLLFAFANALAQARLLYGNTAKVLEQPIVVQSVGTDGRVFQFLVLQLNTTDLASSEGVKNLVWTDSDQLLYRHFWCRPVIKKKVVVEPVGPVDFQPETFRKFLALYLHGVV
row,Target,log2 fold change
1,"UniProt Q9QZD8 (peptide sequence: MTGMALQVVR, peptide start residue: 43)",0.567
2,"UniProt Q9R0T8 (peptide sequence: DIKPGNIMR, peptide start residue: 135)",-1.44
3,"UniProt Q921S7 (peptide sequence: HFVPWLAR, peptide start residue: 65)",0.415
4,"UniProt Q9WTU6 (peptide sequence: MLVIDPDKR, peptide start residue: 301)",-1.15
5,"UniProt P48962 (peptide sequence: MMMQSGRK, peptide start residue: 238)",0.293
6,"UniProt P12710 (peptide sequence: DIKGVSEIVHEGK, peptide start residue: 34)",0.719
7,"UniProt Q8K0D0 (peptide sequence: SKLTENLVALK, peptide start residue: 140)",-2.51
8,"UniProt P24788 (peptide sequence: YLPALQGCR, peptide start residue: 414)",-0.33
9,"UniProt P47911 (peptide sequence: HQEGEIFDTEK, peptide start residue: 235)",0.281
10,"UniProt Q9D710 (peptide sequence: EFNLNELYQR, peptide start residue: 254)",-0.349
11,"UniProt Q99N91 (peptide sequence: GNEYQPSNIK, peptide start residue: 50)",0.323
12,"UniProt P33622 (peptide sequence: GWMDNHFR, peptide start residue: 61)",0.483
